# PubChem BioAssay
# Values without a mark were called inactive. Some of the results follow. Activity calls are given as the source filed them.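 The calls were made as follows, unless noted: active = membrane potential signal moves up or down beyond 5 SD from buffer-only wells, on both duplicate plates; inactive = the rest.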
# Columns and labels:
# [1] = parental HEK293 membrane potential modulation, confirmation, counter-screen for TRPC6 modulator project, cell-based (AID 488924); details: parental HEK293, membrane potential dye fluorescence; at 10 µM
# [2] = modulation of acetylcholine-evoked membrane potential, parental HEK293, confirmation, counter-screen for TRPC6 modulator project, cell-based, second counter-screen, membrane potential dye (AID 488926;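 active = membrane potential signal drops by more than 5 SD from the mean control signal, in both duplicate plates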;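 as to inhibition: plate controls were acetylcholine ECmax control wells for no effect and buffer only wells for full effect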); details: parental HEK293, membrane potential dye fluorescence, at 10 µM, after compound, maximal acetylcholine stimulation; hits give high values
# [3] = tested on: Transient receptor potential cation channel subfamily C member 4 (mouse); assay: TRPC4 modulation by TRPC6 hit compounds, confirmation, selectivity assay for TRPC6 modulator project, cell-based, HEK293 TRPC4/mu-opioid, membrane potential dye, mouse (AID 488927;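 active = membrane potential signal moved up or down beyond 5 SD of buffer control wells, in both duplicate plates, actives on both sides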;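 as to percent change from control (negative = decrease, positive = increase): plate controls were assay buffer wells for no effect and DAMGO maximal-effect wells for full effect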); details: membrane potential fluorescence, at 10 µM
# [4] = tested on: TRPC4 (transient receptor potential cation channel C4), mouse; assay: TRPC4 inhibition by TRPC6 hit compounds, confirmation, selectivity assay for TRPC6 modulator project, cell-based, second screen, HEK293 TRPC4/mu-opioid, membrane potential dye (AID 488928;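 active = drop in membrane potential signal beyond 5 SD of the control wells in both duplicate plates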;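 also: TRPC4 counter screen for TRPC6 hits run under conditions tuned for TRPC6 not TRPC4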); details: membrane potential dye fluorescence, at 10 µM, stimulated with maximal-effect DAMGO; hits give high values
# [5] = target: Short transient receptor potential channel 6 (Mus musculus) (UniProt Q61143); assay: mouse TRPC6 channel inhibitors, confirmation, HEK293 cells, membrane potential dye, duplicate (AID 488960;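 active = fluorescence ratio falls more than 5 SD below the full-stimulation control mean, in both duplicate runs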;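 as to inhibition: integrated fluorescence ratio of peak minus minimum over baseline after agonist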); details: ACh-evoked depolarization, at 10 µM; hits give high values
# Chain of Short transient receptor potential channel 6 (Mus musculus) (Q61143 whole entry, looked up): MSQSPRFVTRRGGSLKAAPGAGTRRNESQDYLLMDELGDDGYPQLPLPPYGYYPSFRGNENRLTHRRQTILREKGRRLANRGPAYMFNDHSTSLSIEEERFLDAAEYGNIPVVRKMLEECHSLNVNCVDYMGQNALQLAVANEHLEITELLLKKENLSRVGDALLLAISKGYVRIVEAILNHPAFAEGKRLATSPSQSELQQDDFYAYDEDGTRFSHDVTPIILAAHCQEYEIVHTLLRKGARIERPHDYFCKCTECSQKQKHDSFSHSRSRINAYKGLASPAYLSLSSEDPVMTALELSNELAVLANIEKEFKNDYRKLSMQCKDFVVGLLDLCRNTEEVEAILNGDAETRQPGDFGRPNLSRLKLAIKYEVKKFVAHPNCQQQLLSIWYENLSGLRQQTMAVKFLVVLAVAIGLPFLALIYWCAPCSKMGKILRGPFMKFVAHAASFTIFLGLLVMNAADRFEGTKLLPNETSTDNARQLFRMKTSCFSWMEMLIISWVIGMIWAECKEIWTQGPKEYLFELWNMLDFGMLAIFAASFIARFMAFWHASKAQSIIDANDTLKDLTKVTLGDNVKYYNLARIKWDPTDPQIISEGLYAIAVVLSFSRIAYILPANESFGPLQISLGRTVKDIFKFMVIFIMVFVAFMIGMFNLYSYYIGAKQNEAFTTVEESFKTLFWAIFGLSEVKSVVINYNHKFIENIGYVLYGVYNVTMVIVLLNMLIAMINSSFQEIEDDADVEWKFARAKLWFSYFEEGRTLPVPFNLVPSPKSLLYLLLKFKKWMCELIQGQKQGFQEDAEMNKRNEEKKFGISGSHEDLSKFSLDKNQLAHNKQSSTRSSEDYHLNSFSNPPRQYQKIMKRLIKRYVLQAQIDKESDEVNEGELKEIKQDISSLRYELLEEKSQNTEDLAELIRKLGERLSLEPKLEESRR
# [6] = target: Short transient receptor potential channel 6 (Mus musculus) (UniProt Q61143); assay: mouse TRPC6 channel activators, confirmation, HEK293 cells, membrane potential dye, duplicate (AID 488961;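 active = ratio signal rise beyond 5 SD above unstimulated control wells' mean, seen in both duplicate runs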;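 as to activation: plate controls were buffer EC0 wells for no effect and acetylcholine ECmax response for full effect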); details: HEK293-TRPC6 membrane potential dye fluorescence, FDSS, at 10 µM; hits give high values
# [7] = target: Potassium voltage-gated channel subfamily KQT member 1 (Homo sapiens) (UniProt P51787); assay: KCNQ1 potassium channel inhibitors, confirmation, cell-based, Tl flux, duplicate (AID 588353;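 active = primary screen active, with duplicate mean exceeding buffer control mean plus 3 SD of buffer wells, cut at about 28% in these data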;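 also: 0% = buffer control ratio and 100% = XE991 inhibitor control ratio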); details: KCNQ1 cell line, FluxOR thallium flux fluorescence, at 10 µM, hits give high values
# Chain of Potassium voltage-gated channel subfamily KQT member 1 (Homo sapiens) (P51787 whole entry, looked up): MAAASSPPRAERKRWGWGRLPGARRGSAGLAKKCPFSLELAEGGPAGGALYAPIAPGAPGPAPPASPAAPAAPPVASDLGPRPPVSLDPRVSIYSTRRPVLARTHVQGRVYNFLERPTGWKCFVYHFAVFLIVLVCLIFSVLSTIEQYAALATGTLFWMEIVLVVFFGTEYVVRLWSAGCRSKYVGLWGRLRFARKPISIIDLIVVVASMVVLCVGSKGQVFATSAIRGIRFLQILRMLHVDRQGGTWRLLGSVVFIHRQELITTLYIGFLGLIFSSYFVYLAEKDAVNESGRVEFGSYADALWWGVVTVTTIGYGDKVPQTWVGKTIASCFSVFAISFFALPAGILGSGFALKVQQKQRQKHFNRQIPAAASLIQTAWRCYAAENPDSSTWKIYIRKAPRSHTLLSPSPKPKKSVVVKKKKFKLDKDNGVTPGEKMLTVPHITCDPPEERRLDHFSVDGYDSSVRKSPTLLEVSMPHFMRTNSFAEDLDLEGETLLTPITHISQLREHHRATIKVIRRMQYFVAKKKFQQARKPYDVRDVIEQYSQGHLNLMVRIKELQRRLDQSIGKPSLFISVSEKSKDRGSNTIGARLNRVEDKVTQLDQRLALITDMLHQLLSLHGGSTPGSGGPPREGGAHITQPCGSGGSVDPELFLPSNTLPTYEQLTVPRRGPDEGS
# [8] = thallium flux effects in parental CHO cells, counter-screen for KCNQ1 inhibitor project, cell-based, Tl flux (AID 588366;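 active = mean of duplicate thallium-flux fluorescence ratios in parental host cells more than 5 SD below the buffer control mean, cut at about 0.38 in these data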;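 also: ratio is peak minus minimum fluorescence divided by baseline fluorescence; actives read low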); details: parental CHO-K1, FluxOR thallium flux fluorescence ratio; at 10 µM; hits give low values; zero means no signal rise above baseline
# [9] = target: Potassium voltage-gated channel subfamily KQT member 2 (Rattus norvegicus) (UniProt O88943); assay: KCNQ2 channel inhibition, selectivity assay for KCNQ1 inhibitor project, cell-based (AID 651746;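 active = mean percent inhibition of the KCNQ2 thallium signal more than 5 SD above the buffer-only control wells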;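 also: 0% = buffer control wells and 100% = XE-991 inhibitor control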); details: KCNQ2 cells, FluxOR thallium flux fluorescence, at 10 µM; hits give high values
# Chain of Potassium voltage-gated channel subfamily KQT member 2 (Rattus norvegicus) (O88943 whole entry, looked up): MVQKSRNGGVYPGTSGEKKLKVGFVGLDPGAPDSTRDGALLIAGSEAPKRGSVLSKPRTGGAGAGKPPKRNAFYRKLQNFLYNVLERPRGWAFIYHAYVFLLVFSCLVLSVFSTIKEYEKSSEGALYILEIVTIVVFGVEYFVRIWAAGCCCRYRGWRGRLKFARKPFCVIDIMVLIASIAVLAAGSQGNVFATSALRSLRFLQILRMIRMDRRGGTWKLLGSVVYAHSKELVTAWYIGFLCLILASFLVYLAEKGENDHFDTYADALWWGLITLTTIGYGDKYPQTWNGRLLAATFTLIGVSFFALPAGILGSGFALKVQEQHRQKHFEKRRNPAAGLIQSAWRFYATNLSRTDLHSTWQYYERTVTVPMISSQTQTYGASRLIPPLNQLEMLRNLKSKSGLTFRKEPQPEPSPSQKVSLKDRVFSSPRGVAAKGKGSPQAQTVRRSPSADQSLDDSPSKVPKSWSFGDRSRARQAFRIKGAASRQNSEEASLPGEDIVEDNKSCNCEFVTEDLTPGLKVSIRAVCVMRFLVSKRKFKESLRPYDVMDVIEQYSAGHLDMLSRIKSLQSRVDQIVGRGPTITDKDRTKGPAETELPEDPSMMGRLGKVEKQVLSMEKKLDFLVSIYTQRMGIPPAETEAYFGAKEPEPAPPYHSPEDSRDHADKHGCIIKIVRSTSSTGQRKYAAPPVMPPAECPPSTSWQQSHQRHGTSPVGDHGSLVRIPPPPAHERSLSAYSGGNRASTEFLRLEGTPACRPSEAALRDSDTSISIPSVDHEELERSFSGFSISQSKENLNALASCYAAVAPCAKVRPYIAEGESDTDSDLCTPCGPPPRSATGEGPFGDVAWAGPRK
# [10] = target: Potassium voltage-gated channel subfamily E member 1 (Homo sapiens) + Potassium voltage-gated channel subfamily KQT member 1 (Homo sapiens) (UniProt P15382+P51787); assay: KCNQ1/KCNE1 channel inhibition, selectivity assay for KCNQ1 inhibitor project, CHO-K1 cells, thallium flux, FluxOR (AID 652147;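 active = mean percent inhibition of duplicate wells above the buffer-only control mean plus 3 SD of those controls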;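 also: 0% = buffer only wells and 100% = XE-991 inhibitor control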); details: FluxOR thallium flux fluorescence, at 10 µM; hits give high values
# Chain of Potassium voltage-gated channel subfamily E member 1 (Homo sapiens) + Potassium voltage-gated channel subfamily KQT member 1 (Homo sapiens) (P51787 whole entry, looked up): as the sequence (P51787 whole entry, looked up) above
# [11] = thallium flux activation in parental CHO cells, counter-screen for KCNQ1 potentiator project (AID 493006;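 active = duplicate-averaged activation above buffer control mean plus 5 SD of those controls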;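 as to activation: fluorescence ratio of max minus min over baseline after K+ and Tl+ depolarization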); details: parental CHO-K1 cells, FluxOR thallium flux, at 10 µM; hits give high values
# [12] = target: Potassium voltage-gated channel subfamily KQT member 1 (Homo sapiens) (UniProt P51787); assay: KCNQ1 potassium channel potentiators, confirmation, FluxOR thallium flux, CHO cells, duplicates (AID 493007;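 active = potentiation averaged over duplicate wells exceeding buffer-only control mean by more than 3 SD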;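 as to outcome: cells depolarized by a potassium plus thallium sulfate stimulus after compound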;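 as to potentiation: 0% = buffer-only wells and 100% = R-L3 activator control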); details: KCNQ1 cell line, FluxOR thallium flux fluorescence, at 10 µM; hits give high values, % of reference activator effect, buffer zero
# [13] = target: Potassium voltage-gated channel subfamily KQT member 2 (Rattus norvegicus) (UniProt O88943); assay: rat KCNQ2 channel potentiation, selectivity assay for KCNQ1 potentiator project, KCNQ2-CHO-K1 cells (AID 493009;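 active = mean duplicate potentiation above the buffer control mean plus 5 SD of buffer wells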;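 also: assay conditions were tuned for KCNQ1 rather than KCNQ2 modulators; signal is max minus min fluorescence divided by baseline after thallium stimulus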); details: FluxOR thallium flux fluorescence, at 10 µM; hits give high values, scaled: buffer 0, activator control 100
# [14] = target: Potassium voltage-gated channel subfamily KQT member 1 (Homo sapiens) (UniProt P51787); assay: KCNQ1 channel current potentiators, confirmation, orthogonal assay for KCNQ1 potentiator project, IonWorks patch clamp, KCNQ1-CHO cells (AID 493184;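 active = current rise at least 3 SD above the untreated control mean in each of two repeat wells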); details: automated patch clamp current, at 10 µM; hits give high values
compound,measurement,setting,value
CCN(CC)S(=O)(=O)c1ccc(N2CC(C(=O)NCc3cccnc3)CC2=O)cc1 (configuration not stated),outcome,[1],inactive
same,outcome,[2],inactive
same,outcome,[3],inactive
same,outcome,[4],inactive
same,outcome,[5],inactive
same,outcome,[6],inactive
CCCCN(C)CCCNC(=O)c1cc(-c2cccs2)nc2ccccc12,outcome,[1],inactive
same,outcome,[2],inactive
same,"percent change from control (negative = decrease, positive = increase)",[3],-13% (active)
same,inhibition,[4],65.5% (active)
same,outcome,[5],inactive
same,outcome,[6],inactive
CCOC(=O)c1sc2nc(CSCC(=O)OCc3ccc(C(=O)OC)o3)[nH]c(=O)c2c1C,membrane potential signal change,[1],148% (active)
same,outcome,[2],inactive
same,outcome,[3],inactive
same,outcome,[4],inactive
same,inhibition,[5],90% (active)
same,activation,[6],134% (active)
CCCc1cc(=O)oc2c(C)c(O)c(CN3CCCCC3)cc12,outcome,[1],inactive
same,outcome,[2],inactive
same,outcome,[3],inactive
same,outcome,[4],inactive
same,inhibition,[5],54.5% (active)
same,outcome,[6],inactive
Cc1ccc(NC(=S)N(CCCN2CCCC2)Cc2cccn2Cc2ccc(Cl)cc2)cc1,outcome,[1],inactive
same,outcome,[2],inactive
same,outcome,[3],inactive
same,inhibition,[4],47.5% (active)
same,outcome,[5],inactive
same,outcome,[6],inactive
O=S(=O)(c1cccc(Cn2nnc(-c3ccc(F)cc3)n2)c1)N1CCOCC1,outcome,[1],inactive
same,outcome,[2],inactive
same,outcome,[3],inactive
same,outcome,[4],inactive
same,outcome,[5],inactive
same,outcome,[6],inactive
O=[N+]([O-])c1ccccc1Nc1ccc(O)cc1,membrane potential signal change,[1],-186% (active)
same,outcome,[2],inactive
same,"percent change from control (negative = decrease, positive = increase)",[3],-32% (active)
same,inhibition,[4],61.5% (active)
same,outcome,[5],inactive
same,outcome,[6],inactive
O=C(CN1CCCCCC1)N1c2ccccc2Sc2ccc(C(F)(F)F)cc21,membrane potential signal change,[1],122% (active)
same,outcome,[2],inactive
same,"percent change from control (negative = decrease, positive = increase)",[3],18.5% (active)
same,outcome,[4],inactive
same,inhibition,[5],46.5% (active)
same,outcome,[6],inactive
c1ccc(C2CNCc3c2ccc2ccccc32)cc1 (configuration not stated),outcome,[1],inactive
same,outcome,[2],inactive
same,outcome,[3],inactive
same,inhibition,[4],81.5% (active)
same,inhibition,[5],58% (active)
same,outcome,[6],inactive
CN1CCN(c2nc(Nc3ccc(O)cc3)nc3ccccc23)CC1,membrane potential signal change,[1],-221% (active)
same,inhibition,[2],65.5% (active)
same,"percent change from control (negative = decrease, positive = increase)",[3],-38% (active)
same,inhibition,[4],71% (active)
same,inhibition,[5],67.5% (active)
same,outcome,[6],inactive
Cc1cccc(-[n+]2c(-c3cccc(Br)c3)[nH]c3nc4ccccc4nc32)c1,outcome,[1],inactive
same,outcome,[2],inactive
same,outcome,[3],inactive
same,inhibition,[4],51% (active)
same,outcome,[5],inactive
same,outcome,[6],inactive
N=c1c2c3c(sc2nc2n1CCCCC2)CCCC3,membrane potential signal change,[1],-118% (active)
same,outcome,[2],inactive
same,"percent change from control (negative = decrease, positive = increase)",[3],-22.5% (active)
same,inhibition,[4],55.5% (active)
same,inhibition,[5],61% (active)
same,outcome,[6],inactive
CCCCCCn1cc(C(=O)O)c(=O)c2cc(F)c(N3CCCCC3)cc21,outcome,[1],inactive
same,outcome,[2],inactive
same,"percent change from control (negative = decrease, positive = increase)",[3],11% (active)
same,outcome,[4],inactive
same,outcome,[5],inactive
same,activation,[6],39.5% (active)
COc1ccc(C(=O)C2CCCN(Cc3cccn3-c3ccccn3)C2)c(C)c1 (configuration not stated),outcome,[1],inactive
same,inhibition,[2],140% (active)
same,"percent change from control (negative = decrease, positive = increase)",[3],-17.5% (active)
same,inhibition,[4],99% (active)
same,inhibition,[5],107% (active)
same,outcome,[6],inactive
same,inhibition,[7],41.5% (active)
same,fluorescence ratio (Tl flux),[8],0.496
same,inhibition,[9],89% (active)
same,inhibition,[10],39.5% (active)
CCCC(=O)Nc1ccc(C(=O)NCCCn2ccnc2)cc1,outcome,[1],inactive
same,outcome,[2],inactive
same,outcome,[3],inactive
same,outcome,[4],inactive
same,outcome,[5],inactive
same,outcome,[6],inactive
COCCCn1c(=S)[nH]c2c(sc3ccccc32)c1=O,activation,[11],176% (active)
same,potentiation,[12],69.5% (active)
same,potentiation,[13],160% (active)
same,outcome,[14],inactive
COc1ccc(-c2nnc(NC(=O)CS(=O)(=O)c3ccc(Cl)cc3)o2)c(OC)c1,membrane potential signal change,[1],86% (active)
same,outcome,[2],inactive
same,outcome,[3],inactive
same,outcome,[4],inactive
same,outcome,[5],inactive
same,activation,[6],46.5% (active)
O=C(O)c1ccc(NC(=O)c2ccc(COc3ccc(Cl)cc3)o2)cc1,outcome,[1],inactive
same,outcome,[2],inactive
same,outcome,[3],inactive
same,outcome,[4],inactive
same,outcome,[5],inactive
same,outcome,[6],inactive
Nc1c(C(=O)c2cccs2)sc2nsc(SCCN3CCCCC3)c12,membrane potential signal change,[1],238% (active)
same,outcome,[2],inactive
same,"percent change from control (negative = decrease, positive = increase)",[3],174% (active)
same,outcome,[4],inactive
same,outcome,[5],inactive
same,outcome,[6],inactive
CN(CC(=O)Nc1ccccc1[N+](=O)[O-])Cc1ccc(Br)cc1,outcome,[1],inactive
same,outcome,[2],inactive
same,outcome,[3],inactive
same,inhibition,[4],29% (active)
same,outcome,[5],inactive
same,outcome,[6],inactive
Cc1nc(N=C(N)N)nc2c(C)cccc12,membrane potential signal change,[1],-235% (active)
same,inhibition,[2],76.5% (active)
same,"percent change from control (negative = decrease, positive = increase)",[3],-42.5% (active)
same,inhibition,[4],60% (active)
same,inhibition,[5],67.5% (active)
same,outcome,[6],inactive
CCCCCn1c(=O)c(F)cn(Cc2ccc(OC)c([N+](=O)[O-])c2)c1=O,outcome,[11],inactive
same,outcome,[12],inactive
same,outcome,[13],inactive
same,outcome,[14],inactive
CN1CCN(/N=C/c2ccc(-c3ccc([N+](=O)[O-])cc3)o2)CC1,membrane potential signal change,[1],407% (active)
same,outcome,[2],inactive
same,"percent change from control (negative = decrease, positive = increase)",[3],65.5% (active)
same,inhibition,[4],43.5% (active)
same,activation,[6],158% (active)
